Reference: PubChem BioAssay (NCI)
Compounds without any hit were thinned out: in the full panel of roughly 83,000, 20% have a hit.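 48-hour exposure, single concentration, 96-well plates; percent growth endpoint where 0 means no net growth. Active: below 10.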 Unmarked numbers belong to inactive results. Calls of active or inactive are those of the source.

Columns and labels:
Assay in all cases: NCI-60 one-dose screen, 48 h (100 = growth as untreated, 0 = no growth, -100 = all killed)
Details in all cases: 10 µM unless noted
HCT-15 colon = test system: HCT-15 colon
HT29 colon = test system: HT29 colon
SNB-75 CNS = test system: SNB-75 CNS
SNB-19 CNS = test system: SNB-19 CNS
U251 CNS = test system: U251 CNS
PC-3 prostate = test system: PC-3 prostate
SK-MEL-5 melanoma = test system: SK-MEL-5 melanoma
UACC-62 melanoma = test system: UACC-62 melanoma
LOX IMVI melanoma = test system: LOX IMVI melanoma
SK-MEL-28 melanoma = test system: SK-MEL-28 melanoma

Structure (SMILES)	growth (HCT-15 colon)	growth (HT29 colon)	growth (SNB-75 CNS)	growth (SNB-19 CNS)	growth (U251 CNS)	growth (PC-3 prostate)	growth (SK-MEL-5 melanoma)	growth (UACC-62 melanoma)	growth (LOX IMVI melanoma)	growth (SK-MEL-28 melanoma)
O=C(CCCCCCCCC(=O)Nc1cccc(C2=NCCN2)c1)Nc1cccc(C2=NCCN2)c1	102%	82.3%	110%	102%	91.7%	84.9%	98.2%	105%	98.7%	92.8%
COc1ccccc1-c1ccc2nc(NC(=O)Nc3cc(C(F)(F)F)cc(C(F)(F)F)c3)sc2c1	9.74% (active)	4.76% (active)	8.11% (active)	25.1%	12.5%	13.5%	-86.1% (active)	10.8%	5.02% (active)	31.1%
COc1ccc2[nH]c3nc4cnccc4cc3c2c1	97.9%	99.7%	97.5%	105%	98.9%	104%	108%	117%	105%	114%
CCOC(=O)c1c(C)nc2c(c1N)/C(=C/c1ccc[nH]1)C(=O)N2Cc1ccc(C(F)(F)F)cc1	68.8%	70%	25.3%	36.3%	25.2%	52.1%	82.2%	81.8%	56.7%	89.6%
c1ccc(Sc2ncccn2)nc1	102%	101%	72.5%	89.9%	104%	97.9%	102%	93.6%	92.6%	109%
O=C(O)c1cn(C2CC2)c2cc(N3CCN(C(=O)CSc4nnc(-c5ccc(Cl)cc5)n4-c4ccccc4)CC3)c(F)cc2c1=O	104%	97.2%	95.8%	91.3%	101%	93.7%	98.8%	91.3%	72.3%	109%
C=C1C(=O)O[C@H]2[C@H]1CC/C(COC(=O)c1cccnc1)=C\CC[C@@]1(C)O[C@@H]21	34.4%	33.5%	83.4%	90.2%	88.5%	66.1%	88.9%	69.5%	75%	89%
[2H]c1nc(Nc2ncc3cc(C(=O)N(C)C)n(C4CCCC4)c3n2)c([2H])c([2H])c1N1C([2H])([2H])C([2H])([2H])NC([2H])([2H])C1([2H])[2H]	79.9%	27.6%	69.7%	61.5%	56.1%	54.6%	72.3%	64.6%	40.2%	84.2%
C=C1C(=O)O[C@H]2[C@H]1CC/C(COC(=O)CCCCCCCC(=O)OC/C1=C/CC[C@@]3(C)O[C@H]3[C@H]3OC(=O)C(=C)[C@@H]3CC1)=C\CC[C@@]1(C)O[C@@H]21	-4.93% (active)	-8.08% (active)	68%	55%	32.3%	15.2%	17.5%	-10.2% (active)	-51.9% (active)	20.7%
COc1ccc(-c2cs/c(=N\N=C\c3ccc(O)cc3O)n2/N=C/c2ccc(O)cc2O)cc1	-53.1% (active)	-29% (active)	29.7%	5.62% (active)	-35.8% (active)	-67.3% (active)	-38.6% (active)	-36.3% (active)	-36% (active)	-22.9% (active)
COc1cc(-c2nn(-c3ccc(Br)cc3)cc2CO)ccc1O	87.4%	88.8%	87.7%	94%	95.2%	75%	94.1%	78.9%	86.5%	110%
COc1cc(C2=N/C(=C\c3cc4ccccc4nc3Oc3ccccc3)C(=O)N2C(=N)N)cc(OC)c1OC	91.3%	64.2%	6.51% (active)	32.3%	50.6%	70.4%	83.5%	50%	66.9%	78.4%
COc1cc([C@H](C)c2ccc3ccccc3c2)cc(OC)c1OC	21.7%	8.72% (active)	0.258% (active)	32.7%	19.6%	30.5%	18.1%	32.5%	48.6%	61.8%
CC(=O)OC[C@]12CC[C@@H](c3cn(Cc4ccc(Cn5cc([C@@H]6CC[C@]7(COC(C)=O)CC[C@]8(C)[C@H](CC[C@@H]9[C@@]%10(C)CC[C@H](OC(C)=O)C(C)(C)[C@@H]%10CC[C@]98C)[C@@H]67)nn5)cc4)nn3)[C@@H]1[C@H]1CC[C@@H]3[C@@]4(C)CC[C@H](OC(C)=O)C(C)(C)[C@@H]4CC[C@@]3(C)[C@]1(C)CC2	102%	97.2%	105%	96.7%	103%	104%	105%	95.8%	97.3%	99.8%
Cc1nnc(/N=C2\NC(=O)/C(=C/c3ccc(N(C)C)cc3)S2)s1	47.7%	106%	67.5%	80.1%	72.1%	57.8%	42.7%	74.9%	64.6%	69.2%
CC(C)(C)c1nc2c(s1)c1nc(N)ncc1c1ccc(NS(=O)(=O)c3c(F)cccc3F)c(F)c12	42.7%	10.8%	57.4%	105%	73%	51.9%	36.1%	-2.66% (active)	20.5%	4.5% (active)
COC(=O)CCc1n(Cc2ccc3ccccc3c2)c2ccccc2[n+]1Cc1ccc2ccccc2c1	79.1%	-25.5% (active)	-8.15% (active)	16%	8.5% (active)	6.6% (active)	-92.9% (active)	-54% (active)	-59.3% (active)	4.8% (active)
O=C(O)CCNC1CCCCC1	99.4%	106%	90.3%	91.2%	94.2%	94.8%	108%	100%	94.1%	100%
COc1ccc(-c2cc(-c3nnc(SCC(=O)Nc4ccc(/C(C)=N\O)cc4)n3-c3ccccc3)c3cc(OC)ccc3n2)cc1	70%	79.8%	80.3%	77.9%	78.1%	61.1%	83.8%	49%	-36.4% (active)	95.4%
CCOC(=O)c1c(C)nc2c(c1N)/C(=C/c1cccs1)C(=O)N2c1ccc(OC)cc1	72.8%	51.3%	30.6%	42.2%	12.4%	35%	45.7%	38.3%	37.6%	37%
COc1ccc(-n2cc(-c3ccc(Cl)c(Cl)c3)[nH]c2=O)cc1OC	93.4%	97.2%	91.8%	90.9%	91.7%	93.2%	104%	87.5%	96.3%	103%
C=C1C(=O)O[C@H]2[C@H]1CC/C(COC(=O)NCC(=O)Nc1ccc(OC)c(C(N)=O)c1O)=C\CC[C@@]1(C)O[C@@H]21	91.2%	18.8%	76.9%	73.9%	62.6%	85.7%	76.4%	42.8%	55.8%	47.9%
COc1ccc2oc(=O)cc(-c3c(C#N)c(N)n4nc(N)c(C#N)c4c3C#N)c2c1	102%	90.7%	116%	112%	101%	104%	99%	107%	95%	107%
CC(=O)Oc1c2c(nc3c1c1ccccc1n3Cc1ccccc1)-c1ccccc1C2	84.9%	75.4%	75.7%	96.7%	78.7%	71.8%	83.7%	70.2%	88.1%	100%
Cc1cc(Cl)cc(CN(Cc2ccccc2)Cc2c(O)ccc3ccccc23)c1O	108%	98.5%	94.5%	99.9%	98.5%	88.5%	95.1%	89.3%	90.2%	113%
